# According to PubChem BioAssay (NCATS):
# Records with an inconclusive call do not appear. A number with no mark means an inactive call. The source made the active and inactive calls. Calls follow the shape of the dose curve; as a rule, active = well fitted inhibition curve with a large enough effect; inconclusive = small, poorly fitted or top-dose-only effect; inactive = flat fitted curve, though single readings scatter.
# Target: Ubiquitin carboxyl-terminal hydrolase 1 (Homo sapiens) (UniProt O94782)
# Assay: Inhibitors of USP1/UAF1: Pilot qHTS (AID 504865); also: nearly all actives have a fitted effect of over 35% in size;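 as to activity change, negative = inhibition: rhodamine fluorescence freed from ubiquitin-rhodamine substrate followed over time; top concentration of the series differs between compounds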
# Settings: purified USP1/UAF1, Ub-rhodamine cleavage fluorescence; series mostly up to 114 µM; activity change, negative = inhibition: at the top concentration
# Summary of the method: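 USP1/UAF1 complex (1nM) preincubated with compound 15 min at room temperature, then Ub-Rho substrate (150nM final) added. Fluorescence read kinetically at 480/540 nm, 6 reads every 60 seconds. Buffer: 50mM HEPES pH 7.8, 0.5mM EDTA, 0.1 mg/ml BSA, 1mM TCEP, 0.01% Tween-20.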
# % is scaled to controls: 0 for no effect and ±100 for the full control effect; potency is read from the fitted curve at half-maximal effect.
# Chain of Ubiquitin carboxyl-terminal hydrolase 1 (Homo sapiens) (O94782 whole entry, looked up): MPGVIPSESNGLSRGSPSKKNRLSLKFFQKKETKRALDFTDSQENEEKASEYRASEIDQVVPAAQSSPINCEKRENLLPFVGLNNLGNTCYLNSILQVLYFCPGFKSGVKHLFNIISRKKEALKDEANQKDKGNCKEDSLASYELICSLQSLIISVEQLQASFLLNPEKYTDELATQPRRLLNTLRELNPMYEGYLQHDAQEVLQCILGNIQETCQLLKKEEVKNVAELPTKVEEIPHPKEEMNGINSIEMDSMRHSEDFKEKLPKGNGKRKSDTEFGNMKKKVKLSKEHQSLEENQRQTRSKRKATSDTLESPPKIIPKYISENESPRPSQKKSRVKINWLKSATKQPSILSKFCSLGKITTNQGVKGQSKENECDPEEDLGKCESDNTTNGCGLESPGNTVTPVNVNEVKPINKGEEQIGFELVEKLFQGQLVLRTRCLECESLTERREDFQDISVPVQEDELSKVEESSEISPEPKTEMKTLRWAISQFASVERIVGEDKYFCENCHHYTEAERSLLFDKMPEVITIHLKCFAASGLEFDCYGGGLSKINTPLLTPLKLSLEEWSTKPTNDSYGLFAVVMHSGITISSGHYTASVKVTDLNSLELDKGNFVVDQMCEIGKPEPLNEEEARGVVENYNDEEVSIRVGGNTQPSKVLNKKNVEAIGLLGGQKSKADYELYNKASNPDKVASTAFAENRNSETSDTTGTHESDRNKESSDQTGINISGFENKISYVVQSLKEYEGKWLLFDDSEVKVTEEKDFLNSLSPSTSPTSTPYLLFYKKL
SMILES,"activity change, negative = inhibition",Potency
CCCc1ncc(C[n+]2ccccc2C)c(N)n1,5.79% [at 54.9 µM],
COc1ccc(C(Cl)=C(c2ccc(OC)cc2)c2ccc(OC)cc2)cc1,-8.04% [at 54.9 µM],
O=C(CCCN1CC=C(n2c(=O)[nH]c3ccccc32)CC1)c1ccc(F)cc1,3.76% [at 54.9 µM],
NS(=O)(=O)Cc1noc2ccccc12,-2.65%,
C[N+]12CCC(CC1)C(OC(=O)C(O)(c1ccccc1)c1ccccc1)C2 (centres undefined),-8.1%,
CCc1ccc(C(=O)C(C)CN2CCCCC2)cc1 (centres undefined),-12.8%,
Cc1c(-c2ccccc2)oc2c(C(=O)OCCN3CCCCC3)cccc2c1=O,3.67% [at 54.9 µM],
C[N+]1(C)CCC(=C(c2ccccc2)c2ccccc2)CC1,-5.23% [at 54.9 µM],
CCCCC(CC)CN1CN(CC(CC)CCCC)CC(C)(N)C1 (centres undefined),-7.74%,
FC(F)(F)C(F)(F)C(F)(F)C(F)(F)C(F)(F)C(F)(F)C(F)(F)C(F)(F)Br,-1.32%,
Cc1cc(NS(=O)(=O)c2ccc(N)cc2)nc(C)n1,-3.94%,
CC(C)NCC(O)c1ccc2ccccc2c1 (centres undefined),,inactive
CCC1Nc2cc(Cl)c(S(N)(=O)=O)cc2S(=O)(=O)N1 (centres undefined),-5.99%,
Cc1ccc(O)c([C@H](CCN(C(C)C)C(C)C)c2ccccc2)c1,-5.82%,
CN(C)CCC[C@@]1(c2ccc(F)cc2)OCc2cc(C#N)ccc21,-6.71%,
NS(=O)(=O)c1ccc(Cl)c(S(N)(=O)=O)c1,3.52%,
CCOc1ccccc1OCCN[C@H](C)Cc1ccc(OC)c(S(N)(=O)=O)c1,-10.4%,

SMILES,"activity change, negative = inhibition",Potency
NCCNc1cccc2ccccc12,-0.0641%,
CCC(C(=O)OCCOCCN(CC)CC)c1ccccc1 (centres undefined),-8.22%,
CN(C)CCOC(c1ccc(Cl)cc1)c1ccccn1 (centres undefined),,inactive
CC(=O)NC(=O)c1ccccc1O,-6.47%,
O=C(c1ccc(F)cc1)C1CCN(CCn2c(=S)[nH]c3ccccc3c2=O)CC1,-7.38%,
COc1ccc(CN(CCN(C)C)c2ncccn2)cc1,-1.6%,
CCCCCCCCOc1ccc(C(=O)c2ccccc2)c(O)c1,-6.21%,
NCc1ccccc1Sc1ccccc1CO,-7.68%,
Cc1cc2c(OCC(CNC(C)(C)C)OC(=O)c3ccccc3)cccc2[nH]1 (centres undefined),-6.39%,
Cc1nc(-c2ccc(Cl)cc2)oc1COC(C)(C)C(=O)O,-10%,
COc1ccc(-c2cc(C(F)F)nn2-c2ccc(S(N)(=O)=O)cc2)cc1F,-8.17%,
CCN1/C(=C/C=C/c2sc3ccccc3[n+]2CC)Sc2ccccc21,,44.7 µM (active)
O=C(Nc1ccc([N+](=O)[O-])cc1)Nc1ccc([N+](=O)[O-])cc1,-8.84%,
CCN(CC)CCNC(=O)COc1ccc(OC)cc1,,inactive
Nc1ccc(S(=O)(=O)NCc2ccccc2)cc1,-6.29%,
CN(C)CCOC(=O)C(c1ccccc1)C1(O)CCCC1 (centres undefined),-6.25%,
CCc1oc2ccccc2c1C(=O)c1cc(I)c(O)c(I)c1,,39.8 µM (active)
